Measurements from PubChem BioAssay (Tox21).
Inconclusive results are not listed. Unmarked numbers belong to inactive results. Activity calls are given as the source filed them. The call rests on the fitted dose curve; in most records, active means well fitted cell-killing curve with a large enough effect in the repeat runs; inconclusive means weak or mixed curves, or effect the other way; inactive means flat fitted curve, though single readings scatter.

Experiment: qHTS RealTime-Glo MT Cell Viability Assay in HEK293 cells - 32 hour (AID 1224868); further: nearly all actives have a fitted effect of over 50% in size; on activity change, negative = cytotoxic: top concentration of the series differs between compounds
Details: RealTime-Glo luminescence; series mostly up to 76.8 µM; activity change, negative = cytotoxic: at the top concentration
Text: National Center for Advancing Translational Sciences [NCATS]
NIH Chemical Genomics Center [NCGC]
U.S. Environmental Protection Agency [EPA]
National Institutes of Environmental Health Sciences [NIEHS]
National Toxicology Program [NTP]
U.S. Food and Drug Administration [FDA]
Measure of cell viability is critical in the cell-base assay. Analysis of cell viability is necessary for the characterization of cell responses to cytotoxic drugs and environmental stress. A RealTime-Glo MT Cell Viability Assay to monitor cell viability in real time of continues cell culture during 40 hours of compound treatment was used to screen Tox21 10K library compounds in Hek293 cells. The RealTime-Glo MT Cell Viability Assay is a nonlytic, homogeneous, bioluminescent method to measure cell viability in real time using a simple, plate-based method. The assay involves adding NanoLuc luciferase and a cell-permeant prosubstrate to cells in culture. Viable cells reduce the proprietary prosubstrate to generate a substrate for NanoLuc luciferase. This substrate diffuses from cells into the surrounding culture medium, where it is rapidly used by the NanoLuc Enzyme to produce a luminescent signal. The signal correlates with the number of viable cells, making the assay well suited for cytotoxicity studies.
Tox21 Assay Protocol Summary:
The mixture of Hek293 cell suspension and reagents were dispensed at 600cells/6 ul/well in 1536-well tissue culture treated black solid bottom plates using a Multidrop dispenser. After the assay plates were incubated at a 37 C/5% CO2 incubator for 5 hours, 23 nL of compounds dissolved in DMSO, positive and negative controls was transferred to the assay plate by a pintool work station. The plates were incubated at 37 C for 40 hours. The luminescence intensity were measured at 0h, 8h, 16h, 24h, 32h and 40h time points using ViewLux plate reader during compound treatment.
On the % scale 0 is the no-effect control and ±100 the full control effect; potency means the concentration at half of the fitted maximal effect.

Row | SMILES | Potency | activity change, negative = cytotoxic
1 | CCCCCCCCCCCCCCCCCCNC(=O)OC1CCN(C(=O)OC[C@H](COC(=O)N(Cc2cccc[n+]2CC)C(=O)c2ccccc2OC)OC)CC1 | 9.52 µM (active) | 
2 | C/C(=N\[Si](C)(C)C)O[Si](C)(C)C |  | -0.626%
3 | Cc1cccc(C)c1C |  | 5.15%
4 | CCN(CCC#N)c1ccc(N=Nc2ccc([N+](=O)[O-])cc2)cc1 |  | 1.16%
5 | CC1(C)[C@H](C(=O)OCc2cccc(Oc3ccccc3)c2)[C@@H]1C=C(Cl)Cl |  | 4.12%
6 | CN(C[C@@H](CC[N+]12CCC(C3CCCCC3)(CC1)CC2)c1ccc(Cl)c(Cl)c1)C(=O)c1cc(C(F)(F)F)cc(C(F)(F)F)c1 | 2.19 µM (active) | 
7 | c1ccc2cc3c4ccccc4c4ccccc4c3cc2c1 |  | -2.05%
8 | CCCCCCCCSCc1cc(C)c(O)c(CSCCCCCCCC)c1 |  | -19.6%
9 | CN1CC[C@H](c2c(O)cc(O)c3c(=O)cc(-c4ccccc4Cl)oc23)[C@H](O)C1 | 0.19 µM (active) | 
10 | ClC(c1ccccc1)(c1ccccc1)c1ccccc1 |  | -26.6%
11 | CCCCCCCC/C=C\CCCCCCCC(=O)N(CCO)CCO | 43.5 µM (active) | 
12 | CN1CCN(c2ccccc2/C=C2\SCCN(c3ccc(Cl)c(Cl)c3)C2=O)CC1 | 12.3 µM (active) | 
13 | C=CC(=O)OCCOC1C2CCC1C1CC=CC12 (stereo not given) |  | 0.499% [at 15.8 µM]
14 | Cc1ccc(C=O)cc1 |  | 9.6% [at 35.3 µM]
15 | O=C(O)C[C@H](O)C[C@H](O)/C=C/c1c(C2CC2)nc2ccccc2c1-c1ccc(F)cc1 |  | -6.08% [at 15.8 µM]
16 | Cc1ccc(N=Nc2c(O)ccc3ccccc23)c(C)c1 |  | -14.5% [at 35.3 µM]
17 | CC1=CC[C@@H](C(C)(C)O)CC1 |  | 0.981%
18 | c1ccc2c(c1)-c1ccc3ccc4cccc5cc-2c1c3c45 |  | -0.0424% [at 35.3 µM]
19 | CC(C)=CCC[C@H](C)CC=O |  | 17.2%
20 | CCN(CC)c1ccc(N=Nc2ccccc2)cc1 | 49 µM (active) | 

Row | SMILES | Potency | activity change, negative = cytotoxic
21 | CCCC(=O)c1cc(O)c(O)cc1O |  | 2.49%
22 | Cn1c(=O)[nH]c2ncn(C)c2c1=O |  | 1.6%
23 | CCC(=O)OC/C=C(\C)CCC=C(C)C |  | -2.46%
24 | C=C(C)CCO |  | -0.654%
25 | CC(C)=NNC(N)=S |  | 7.15%
26 | CC(=O)CC(N)=O |  | 12.2%
27 | CCCCNc1ccc(NCCCC)c2c1C(=O)c1ccccc1C2=O |  | 1.33% [at 15.8 µM]
28 | CN1CCN(CCCN2c3ccccc3Sc3ccc(C(F)(F)F)cc32)CC1 | 23.9 µM (active) | 
29 | CCCCCCCCCCCC(=O)Cl |  | 1.96%
30 | COc1cc([C@@H]2c3cc4c(cc3[C@@H](O[C@@H]3O[C@@H]5CO[C@@H](C)O[C@H]5[C@H](O)[C@H]3O)[C@H]3COC(=O)[C@H]23)OCO4)cc(OC)c1O | 0.861 µM (active) | 
31 | O=C1CCC/C=C\CCCCCCCCCC1 |  | -6.12%
32 | CCOC(=O)[C@H](C)O |  | 7.99%
33 | C/C(=C\c1ccc(C(=O)O)cc1)c1ccc2c(c1)C(C)(C)CCC2(C)C |  | -13.8% [at 35.3 µM]
34 | Nc1ccc2c(S(=O)(=O)O)cccc2c1S(=O)(=O)O |  | 5.1% [at 35.3 µM]
35 | CC(C)C(=O)C(C)C |  | 11.4%
36 | CN[C@H]1CC[C@@H](c2ccc(Cl)c(Cl)c2)c2ccc(S(N)(=O)=O)cc21 | 19.5 µM (active) | 
37 | COCCC(=O)OC |  | -0.746%
38 | O=[N+]([O-])c1ccc(CO)cc1 |  | 10.6%
39 | CN(C)CCOc1ccc(/C(=C(/CCCl)c2ccccc2)c2ccccc2)cc1 | 36.4 µM (active) | 
40 | O=C(CCCCCCCCc1cccnc1)N1CCC(C=C(c2ccccc2)c2ccccc2)CC1 | 21.9 µM (active) | 
